Source: PubChem BioAssay (NCATS)
Inconclusive results are not listed. The source made the active and inactive calls. Unless noted, calls come from the whole dose curve; as a rule, active = well fitted curve in the direction sought with a large enough effect; inconclusive = small, poorly fitted or top-dose-only effect, or another doubt; inactive = no such curve, though single readings can be large; an effect the other way counts as inactive or inconclusive.

Assays:
[1] = target: Ubiquitin carboxyl-terminal hydrolase 1 (Homo sapiens) (UniProt O94782); test: Inhibitors of USP1/UAF1: Pilot qHTS (AID 504865);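 note: rhodamine fluorescence freed from ubiquitin-rhodamine substrate followed over time; top concentration of the series differs between compounds; nearly all actives have a fitted effect of over 35% in size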
Chain of Ubiquitin carboxyl-terminal hydrolase 1 (Homo sapiens) (O94782 whole entry, looked up): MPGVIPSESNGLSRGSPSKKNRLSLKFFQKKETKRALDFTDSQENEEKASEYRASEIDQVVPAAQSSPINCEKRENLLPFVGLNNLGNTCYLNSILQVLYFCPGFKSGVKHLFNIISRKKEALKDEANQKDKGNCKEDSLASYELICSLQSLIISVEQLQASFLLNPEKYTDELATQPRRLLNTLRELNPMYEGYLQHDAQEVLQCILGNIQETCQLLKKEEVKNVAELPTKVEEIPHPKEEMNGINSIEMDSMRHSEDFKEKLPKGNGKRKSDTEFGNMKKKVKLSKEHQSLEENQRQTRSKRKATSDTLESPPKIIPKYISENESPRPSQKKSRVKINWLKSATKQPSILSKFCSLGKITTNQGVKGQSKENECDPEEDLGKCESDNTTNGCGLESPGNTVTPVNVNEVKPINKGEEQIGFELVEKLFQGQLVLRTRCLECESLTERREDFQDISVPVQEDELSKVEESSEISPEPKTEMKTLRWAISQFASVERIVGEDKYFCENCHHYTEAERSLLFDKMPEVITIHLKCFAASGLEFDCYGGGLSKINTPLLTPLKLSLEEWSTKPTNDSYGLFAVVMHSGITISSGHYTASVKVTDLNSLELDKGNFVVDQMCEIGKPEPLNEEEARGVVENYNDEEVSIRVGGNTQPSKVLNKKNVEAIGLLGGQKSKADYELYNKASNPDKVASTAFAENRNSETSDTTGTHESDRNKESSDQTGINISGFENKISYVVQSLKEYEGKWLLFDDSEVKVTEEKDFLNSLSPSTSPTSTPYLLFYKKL
Summary of the method: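 In 50mM HEPES pH 7.8 containing 0.5mM EDTA, 1mM TCEP, 0.1 mg/ml BSA and 0.01% Tween-20, 1nM USP1/UAF1 is exposed to compound for 15 min, then Ub-Rho (150nM final) is added and fluorescence is read over time.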

[2] = target: Luciferin 4-monooxygenase (Photinus pyralis) (UniProt P08659); test: Biochemical firefly luciferase enzyme assay for NPC (AID 624030);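 note: purified P. pyralis luciferase at 10 nM with luciferin and ATP substrate; nearly all actives have a fitted effect of over 70% in size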
Chain of Luciferin 4-monooxygenase (Photinus pyralis) (P08659 whole entry, looked up): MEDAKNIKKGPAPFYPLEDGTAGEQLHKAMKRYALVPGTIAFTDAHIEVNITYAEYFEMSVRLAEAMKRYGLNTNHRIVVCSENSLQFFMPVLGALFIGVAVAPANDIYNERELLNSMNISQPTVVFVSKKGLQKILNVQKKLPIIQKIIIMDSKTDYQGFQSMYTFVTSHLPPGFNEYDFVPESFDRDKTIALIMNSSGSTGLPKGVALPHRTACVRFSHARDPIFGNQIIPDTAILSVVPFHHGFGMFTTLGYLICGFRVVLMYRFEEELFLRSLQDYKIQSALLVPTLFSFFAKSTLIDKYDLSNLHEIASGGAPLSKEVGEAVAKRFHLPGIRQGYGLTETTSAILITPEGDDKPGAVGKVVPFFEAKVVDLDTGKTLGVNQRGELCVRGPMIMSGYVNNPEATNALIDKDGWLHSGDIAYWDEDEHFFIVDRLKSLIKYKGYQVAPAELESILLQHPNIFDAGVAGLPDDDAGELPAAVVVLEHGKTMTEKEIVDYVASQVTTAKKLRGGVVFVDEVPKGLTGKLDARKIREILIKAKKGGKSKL
Summary of the method: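 Purified P. pyralis luciferase at 10 nM in 50 mM Tris Acetate (final), luminescence read within 5 minutes of enzyme addition to compounds. Activity normalised to PTC124 versus DMSO; concentration-response curves classed by r2, magnitude and activity.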

[3] = S16 Schwann cell viability assay (CellTiter-Glo assay) (AID 624031);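 note: cellular ATP luminescence as a viability measure; nearly all actives have a fitted effect of over 70% in size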
Summary of the method: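 Untransfected S16 rat Schwann cells; compound 24 h, 37 °C/5% CO2; CellTiter-Glo ATP luminescence. % activity vs no-cell wells and DMSO controls (0%); concentration-effect curves classed by r2, response magnitude, activity.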

[4] = S16 Schwann cell PMP22 intronic element beta-lactamase assay (AID 624044; calls by dose curve; note: nearly all actives have a fitted effect of over 15% in size); settings: S16 rat Schwann cells, PMP22 element beta-lactamase FRET, 24 h; ratio activity, negative = inhibition: at 38.3 µM (top of the series) unless noted
Summary of the method: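 Rat S16 Schwann cells with beta-Lac driven by a PMP22 intronic element, compound-treated 24 h at 37 °C. LiveBLAzer FRET B/G read: 460 nm normalized to potassium clavulanate vs DMSO; 535 nm FRET as viability; concentration-effect curves classified.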

CP260 = test: qHTS profiling for inhibitors of Plasmodium falciparum proliferation (AID 504749); note: nearly all actives have a fitted effect of over 60% in size; settings: P. falciparum in erythrocytes, SYBR Green DNA, 72 h; series mostly up to 28.7 µM
Summary of the method: (§1)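 Readout was DNA-dye fluorescence from lysed cultures, ex 485/em 535 nm. Parasitized red cells had grown 72 h with compound; data scaled between 0.29 uM artemisinin and DMSO wells and corrected using vehicle-only plates.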

Dd2 = test: as above; settings: P. falciparum in erythrocytes, SYBR Green DNA, 72 h; series mostly up to 28.7 µM
Summary of the method: as §1

ICS = test: as above; settings: P. falciparum in erythrocytes, SYBR Green DNA, 72 h; series mostly up to 28.7 µM
Summary of the method: as §1

Measured: Potency

C[C@]12CC[C@H]3[C@@H](CCC4=CC(=O)CC[C@@]43C)[C@@H]1CC[C@@H]2O
inactive: all assays above
